From PubChem BioAssay (NCATS)
Unmarked numbers belong to inactive results. Inconclusive results are not listed. A call without a number means that no potency is given here. Active and inactive are the calls of the source. Calls follow the shape of the dose curve; as a rule, active = well fitted curve in the direction sought with a large enough effect; inconclusive = small, poorly fitted or top-dose-only effect, or another doubt; inactive = no such curve, though single readings can be large; an effect the other way counts as inactive or inconclusive.

Assays:
[1] = target: Glutathione peroxidase 1 (Homo sapiens) (UniProt P07203); assay: Primary qHTS Assay for Inhibitors of Recombinant Selenoprotein Glutathione Peroxidase 1 (GPX1) (AID 1845191); also: nearly all actives have a fitted effect of over 65% in size; also: potency is read from the fitted curve at half-maximal effect
Chain of Glutathione peroxidase 1 (Homo sapiens) (P07203 whole entry, looked up): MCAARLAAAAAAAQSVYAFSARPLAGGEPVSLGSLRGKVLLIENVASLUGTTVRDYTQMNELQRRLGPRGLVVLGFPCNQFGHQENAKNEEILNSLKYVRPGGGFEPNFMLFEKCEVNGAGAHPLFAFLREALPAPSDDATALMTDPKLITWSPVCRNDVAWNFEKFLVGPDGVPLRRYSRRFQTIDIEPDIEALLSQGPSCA
Method in brief: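 GR-coupled assay: compounds preincubated 30 min at room temperature with GPX1, then reaction started with CHP; final 10 nM GPX1, 1 mM GSH, 0.5 mM CHP, 0.5 mM NADPH, 100 nM GR, 0.01% BSA, pH 7.5 Tris buffer. NADPH fluorescence (340/450 nm) read at 0 and 15 min.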

[2] = target: Phospholipid hydroperoxide glutathione peroxidase GPX4 (Homo sapiens) (UniProt P36969); assay: Primary qHTS Assay for Inhibitors of Recombinant Selenoprotein Glutathione Peroxidase 4 (GPX4) (AID 1845192); also: nearly all actives have a fitted effect of over 65% in size; also: potency is read from the fitted curve at half-maximal effect; as to activity change, negative = inhibition: series mostly up to about 50 µM
Chain of Phospholipid hydroperoxide glutathione peroxidase GPX4 (Homo sapiens) (P36969 whole entry, looked up): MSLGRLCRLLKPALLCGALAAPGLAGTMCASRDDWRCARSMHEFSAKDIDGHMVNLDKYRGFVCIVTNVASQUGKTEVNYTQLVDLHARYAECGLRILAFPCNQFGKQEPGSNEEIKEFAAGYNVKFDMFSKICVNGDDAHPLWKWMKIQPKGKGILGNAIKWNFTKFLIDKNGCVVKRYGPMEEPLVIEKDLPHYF
Method in brief: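 GR-coupled assay: recombinant GPX4 preincubated 30 min with compound at room temperature; final 200 nM GPX4, 1 mM GSH, 0.5 mM cumene hydroperoxide, 0.5 mM NADPH, 100 nM GR, 0.01% BSA, pH 7.5 Tris. NADPH fluorescence (340/450 nm) read at 0 and 15 min.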

[3] = target: Metallo-beta-lactamase type 2 (Klebsiella pneumoniae) (UniProt C7C422); assay: qHTS to identify inhibitors of the New Delhi Metallo-beta-lactamase (NDM): assay validation screen against the NCATS LOPAC Collection (AID 1794843); also: potency is read from the fitted curve at half-maximal effect;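 as to activity change, negative = inhibition: nitrocefin turnover by NDM-1 measured as 485 nm absorbance at plateau; series mostly up to about 38 µM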
Chain of Metallo-beta-lactamase type 2 (Klebsiella pneumoniae) (C7C422 whole entry, looked up): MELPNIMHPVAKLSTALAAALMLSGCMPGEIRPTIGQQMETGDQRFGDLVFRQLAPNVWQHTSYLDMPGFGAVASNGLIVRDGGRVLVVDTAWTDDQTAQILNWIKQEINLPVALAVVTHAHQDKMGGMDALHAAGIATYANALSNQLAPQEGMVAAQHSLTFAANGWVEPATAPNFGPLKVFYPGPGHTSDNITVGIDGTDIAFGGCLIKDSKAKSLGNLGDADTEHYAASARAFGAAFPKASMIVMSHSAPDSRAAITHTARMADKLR
Method in brief: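 NDM-1 at 2 nM final in 50 mM HEPES pH 7.0, 1 uM ZnSO4, 0.01% Tween20, preincubated with LOPAC compounds pinned in DMSO; 50 uM nitrocefin (stock) added. Hydrolysis read as absorbance at 485 nm in the plateau phase.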

[4] = target: Luciferin 4-monooxygenase (Photinus pyralis) (UniProt P08659); assay: Primary firefly luciferase (FLuc) qHTS assay for identification of artifact compounds. (AID 1845220); also: nearly all actives have a fitted effect of over 60% in size; as to activity change, negative = inhibition: series mostly up to about 54 µM
Method in brief: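 Enzymatic FLuc inhibition assay: compounds pre-exposed to luciferin/ATP (10 uM each) for 15 min, then purified P. pyralis enzyme at 10 nM added. Read-out: luminescence at 5 min.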

## c1ccc2sc(SNC3CCCCC3)nc2c1
[1]
  Potency: 28.2 µM (active)

## O=C(O)C(Cl)(Cl)Cl
[1]
  Potency: inactive
[2]
  Potency: inactive

## CC(=O)O[C@H]1CC[C@H]2[C@@H]3CCC4=CC(=O)CCC4=C3C=C[C@]12C
[1]
  Potency: inactive
[2]
  Potency: 22.4 µM (active)

## Cc1o[nH]c(=O)c1CC(N)C(=O)O (centres undefined)
[3]
  Potency: inactive
[1]
  Potency: inactive
[2]
  Potency: inactive

## O=C(NCNC(=O)NC1C(=O)NC(=O)N1CO)NC1C(=O)NC(=O)N1CO (centres undefined)
[1]
  Potency: inactive

## C[N+]1(C)CCOC(O)(c2ccc(-c3ccc(C4(O)C[N+](C)(C)CCO4)cc3)cc2)C1 (centres undefined)
[3]
  Potency: inactive
[1]
  Potency: inactive
[2]
  Potency: inactive

## C/C(O)=C(\C#N)C(=O)Nc1cc(Br)ccc1Br
[1]
  Potency: inactive

## N=C(N)c1ccc(CS(=O)(=O)F)cc1
[1]
  Potency: inactive

## CCCCC[C@@H](O)C1C(=O)OC(C)[C@H](O)/C=C/C=C/C=C/C=C/C=C(\C)C(O)C(O)C(O)C[C@H](O)C[C@H](O)C[C@H](O)C[C@H](O)C[C@@H]1O (some centres undefined)
[1]
  Potency: inactive

## CCCCCCC(=O)O[C@H]1CC[C@H]2[C@@H]3CC[C@H]4CC(=O)C=C(C)[C@]4(C)[C@H]3CC[C@]12C
[1]
  Potency: inactive

## C[C@]12CC[C@H](OS(=O)(=O)O)CC1=CC[C@@H]1[C@@H]2CC[C@]2(C)C(=O)CC[C@@H]12
[1]
  Potency: inactive

## NC(=O)c1cc(N2CC2)c([N+](=O)[O-])cc1[N+](=O)[O-]
[1]
  Potency: inactive
[2]
  Potency: inactive

## O=[N+]([O-])c1cc(I)c(O)c(I)c1
[1]
  Potency: inactive

## O=C1CC[C@@]2(O)C3Cc4ccc(O)c5c4C2(CCN3CC2CC2)[C@H]1O5 (some centres undefined)
[3]
  Potency: inactive
[1]
  Potency: inactive
[2]
  Potency: inactive

## C[C@@H](CO)NC(=O)[C@@H]1C=C2c3cccc4[nH]cc(c34)C[C@H]2N(C)C1
[1]
  Potency: inactive

## CC(C)CCON=O
[1]
  Potency: inactive
[2]
  Potency: inactive

## CCNCC(O)c1cccc(O)c1 (centres undefined)
[1]
  Potency: inactive
[2]
  Potency: inactive

## COc1ccc2c(c1)/C(=C/c1cnc[nH]1)C(=O)N2
[1]
  Potency: inactive

## CCCC(=O)OC(C(Cl)(Cl)Cl)P(=O)(OC)OC (centres undefined)
[1]
  Potency: inactive

## C[N+]1(C)CCCCC1COC(=O)C(O)(c1ccccc1)c1ccccc1 (centres undefined)
[1]
  Potency: inactive
[2]
  Potency: inactive

## CN1[C@H]2CC[C@@H]1[C@@H](C(=O)O)[C@@H](OC(=O)c1ccccc1)C2
[1]
  Potency: inactive
[2]
  Potency: inactive

## O=C(OCCN1CCCCC1)C(O)(c1ccccc1)c1ccccc1
[1]
  Potency: inactive
[2]
  Potency: inactive

## COC([CH2][Hg])CNC(=O)c1ccccc1OCC(=O)O (centres undefined)
[1]
  Potency: inactive

## Nc1cc2c(ncn2CCOCP(=O)(O)O)c(=O)[nH]1
[3]
  Potency: inactive
[1]
  Potency: inactive
[2]
  Potency: inactive

## CCC1C(C)=NN=C(c2ccc(OC)c(OC)c2)c2cc(OC)c(OC)cc21 (centres undefined)
[1]
  Potency: inactive
[2]
  Potency: inactive

## CCN(CC)C(=O)N[C@H]1C[C@@H]2c3cccc4[nH]cc(c34)C[C@H]2N(C)C1
[1]
  Potency: inactive
[2]
  Potency: inactive

## NC(Cc1cc(O)c(O)cc1O)C(=O)O (centres undefined)
[3]
  Potency: 3.98 µM (active)
[1]
  Potency: inactive
[2]
  Potency: inactive

## CCC1(CC)C(=O)NC(=O)N(C)C1=O
[1]
  Potency: inactive
[2]
  Potency: inactive

## FC(F)OC(F)(F)C(F)Cl (centres undefined)
[1]
  Potency: inactive
[2]
  Potency: inactive

## CCNC1(c2cccs2)CCCCC1=O (centres undefined)
[1]
  Potency: inactive

## CC12NC(Cc3ccccc31)c1ccccc12 (centres undefined)
[3]
  Potency: inactive
[1]
  Potency: inactive
[2]
  Potency: inactive

## CC1CCC(C(C)C)C(OC(=O)c2ccccc2N)C1 (centres undefined)
[1]
  Potency: inactive
[2]
  Potency: inactive

## CC(N)Cc1ccc(O)cc1 (centres undefined)
[1]
  Potency: inactive

## CCOC(=O)c1ccccc1C(=O)OCC
[1]
  Potency: inactive
[2]
  Potency: inactive

## CCCCCCCCCC(=O)O[C@H]1CC[C@H]2[C@@H]3CCC4=CC(=O)CC[C@]4(C)[C@H]3CC[C@]12C
[1]
  Potency: inactive

## CC(=O)OCC1=C(C(=O)O)N2C(=O)[C@@H](NC(=O)CCC[C@@H](N)C(=O)O)[C@H]2SC1
[3]
  Potency: inactive
[1]
  Potency: inactive
[2]
  Potency: inactive

## CCCN(CCC)[C@H]1CCc2c(F)ccc(O)c2C1
[3]
  Potency: inactive
[1]
  Potency: inactive
[2]
  Potency: inactive

## CC(C)(O)[C@@H]1[C@H]2OC(=O)[C@@H]1[C@]1(O)C[C@H]3O[C@]34C(=O)O[C@H]2[C@]14C
[1]
  Potency: inactive
[2]
  Potency: inactive

## NNC(N)=O
[1]
  Potency: inactive
[2]
  Potency: inactive

## C[C@]12CC[C@H]3[C@@H](CCC4=C(O)C(=O)CC[C@@H]43)[C@@H]1CC[C@@H]2OC(=O)CCC1CCCC1
[1]
  Potency: inactive
[2]
  Potency: 14.1 µM (active)

## CC[N+](C)(CC)CCOC(=O)C(O)(c1ccccc1)c1ccccc1
[1]
  Potency: inactive
[2]
  Potency: inactive

## Clc1ccc(N2C[C@H]3CC[C@@H](C2)N3)nn1
[1]
  Potency: inactive
[2]
  Potency: inactive
[4]
  Potency: inactive

## C=CC(C)(O)CC/C=C(\C)C(=O)O[C@H]1[C@H](O)[C@@H](CO)O[C@@H](OC(=O)[C@]23CCC(C)(C)CC2C2=CCC4[C@@]5(C)CC[C@H](O[C@@H]6O[C@H](CO[C@@H]7OC[C@H](O)[C@H](O)[C@H]7O[C@@H]7OC[C@@H](O)[C@H](O)[C@H]7O)[C@@H](O)[C@H](O)[C@H]6O)C(C)(C)C5CC[C@@]4(C)[C@]2(C)CC3)[C@@H]1OC1OC(C)C(O[C@@H]2OC[C@@H](O)[C@H](O[C@@H]3OC[C@@H](O)[C@H](O)[C@H]3O)[C@H]2O)C(O)C1O (some centres undefined)
[1]
  outcome: inactive [at 9.52 µM]
[2]
  activity change, negative = inhibition: 0.212% [at 9.73 µM]
[4]
  outcome: inactive [at 11.6 µM]

## Cc1c(Cl)cccc1S(=O)(=O)Nc1nc(CC(=O)N2CCN(C)CC2)cs1
[1]
  Potency: inactive
[2]
  Potency: inactive
[4]
  Potency: inactive
